Test results as given in PubChem BioAssay.
Where “and” joins values, the source holds several entries; their conditions need not be identical. Identical values can stand only once. Calls of active or inactive are those of the source.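 Rule for the calls, unless noted: active = normalized viability below 100% at a tested concentration; inactive = the rest.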

Columns and labels:
[1] = Wnt pathway potentiators raising nuclear beta-catenin – imaging, WNT3A-conditioned medium, mouse C2C12, NPC library, primary screen (AID 1117326; in the data active = nuclear beta-catenin stimulation mostly above about 4.2%, no sharp cut-off; inactive = mostly below about 10%); conditions: stronger effect = higher value
[2] = stimulators of insulin release from INS-1E, primary screen, cell-based, 5 mM glucose, NPC library (AID 1117329;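 active = compound raises insulin release from rat beta cells at 5 mM glucose, no numeric limit stated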); conditions: rat INS-1E insulin secretion, at 10 µM, stronger effect = higher value
[3] = growth inhibition of GSK3B-pretreated HCT116 cells – cell-based, CellTiter-Glo, 0.2 to 20 µM (AID 1117336;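 active = compounds lowering colon cancer cell viability after pretreatment blocking the GSK3B kinase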); conditions: HCT116 viability after GSK3B inhibitor, at 20 µM, stronger effect = higher value
[4] = inhibition of endothelial tube formation, primary screen, imaging, VEGF stimulated, CD31 staining, tube area, NPC library (AID 1117340;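 active = compound that reduces growth-factor-driven endothelial tube area in a mixed cell culture, no cutoff stated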); conditions: VEGF-stimulated ADSC/ECFC co-culture, at 10 µM, stronger effect = higher value
[5] = GLP1 release stimulators, primary, NCI-H716, NPC library (AID 1117341;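 active = compound raises GLP1 secretion from the human gut endocrine cells, with no numeric limit stated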); conditions: NCI-H716 cells, at 10 µM, stronger effect = higher value
[6] = HCT116 colon cancer cell growth inhibition, primary screen, CellTiter-Glo luminescence, NPC library (AID 1117342;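 active = compounds that lower survival of HCT116 colon cancer cells in the luminescence readout, no numeric limit stated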); conditions: at 20 µM (top of the series)
[7] = reduced SW480 viability measured with CellTiter-Glo, NPC library, primary (AID 1117343;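 active = compounds that lower viability of the colon cancer cells in the luminescence readout, with no numeric limit stated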); conditions: CellTiter-Glo luminescence; at 20 µM (top of the series) unless noted
[8] = NPC library primary testing for decreased DLD-1 cell viability via CellTiter-Glo (AID 1117346;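 active = compounds that lower survival of DLD-1 colon cancer cells in the luminescence readout, no cutoff given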); conditions: DLD-1 viability, CellTiter-Glo luminescence; at 20 µM (top of the series)
[9] = viability loss with induced miR-34 in A549 – imaging, A549 dox-inducible miR-34, nuclei and caspase counts, primary screen (AID 1347080;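 active = compounds whose cell count with miR-34 switched on is under 0.7 times the count with it off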); conditions: A549 miR-34 inducible, Hoechst nuclei count, 48 h
[10] = MELAS cybrid and Rieske KO viability enhancers – cell-based, MELAS cybrids, Rieske KO mouse fibroblasts, CellTiter-Glo, primary screen (AID 1508586;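 active = mean z-score across replicates of 1.96 or higher in either the MELAS or the Rieske mutant cell line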;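 note: z relative to plate mean and SD of compound and empty wells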); conditions: low glucose
[11] = drug combination growth inhibition, ovarian cancer – cell-based, oncology-focused library, rucaparib conditional, profiling panel (AID 1508598); conditions: patient-derived ovarian cancer cells, CellTiter-Glo viability, 144 h, stronger effect = lower value
[12] = test system: Hepatitis C virus NS3 helicase; assay: blockers of NS3h binding to ssDNA – biochemical, fluorescence polarization, LOPAC1280 library, primary screen (AID 687035; in the data active = inhibition above about 37%); conditions: Purified HCV NS3 helicase, Cy5-dT15 ssDNA binding fluorescence polarization; stronger effect = higher value; concentration not given here
[13] = compounds altering Cy5-DNA-NS3h complex signal – biochemical, LOPAC1280, artefact control for HCV NS3 helicase inhibitor project (AID 687037; call rule not given here); conditions: Cy5-DNA-NS3h complex fluorescence interference counterscreen
[14] = blockers of cellular phospholipid synthesis – cell-based, LOPAC library, screen 4, primary screen (AID 1347384; call rule not given here); conditions: animal cells, phospholipid biosynthesis inhibition screen; at 10 µM
[15] = galactose survival enhancers in mitochondrial complex I cybrids – cell-based, galactose medium, ATP luminescence, primary screen (AID 1645843;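 active = z-score of at least 1.8 in each of two replicates, scored against plate mean and spread of sample wells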;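 note: positive z means more ATP and so rescue of galactose-driven cybrid death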); conditions: complex I mutant cybrid cells, 72 h, stronger effect = higher value
[16] = molecular target: NAD(+) hydrolase SARM1 (Homo sapiens) (UniProt Q6SZW1); assay: blocking NAD cleavage by SARM1 SAM-TIR – cell lysate, NAD-Glo luminescence (AID 1508614;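 active = compound whose remaining NAD level is above about 45 nM, limit read from the data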;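 note: higher remaining NAD means stronger inhibition of SARM1 NADase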); conditions: SAM-TIR HEK293T lysate NADase, at 1 µM, stronger effect = higher value
[17] = P. berghei load reduction in hepatocytes – cell-based, HepG2, luciferase luminescence, HepG2 viability, primary screen (AID 624349; in the data active = parasite load remaining mostly below about 12%, no sharp cut-off; inactive = mostly above about 10%;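 note: 100% = mean of DMSO negative control wells on the same plate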); conditions: P. berghei liver stage in HepG2, luciferase luminescence, concentration not given here; parasite load remaining: stronger effect = lower value; viability: measured here: HepG2 viability without parasites
[18] = stronger effect = lower value, cell number ratio, induced over uninduced
[19] = measured here: relative caspase fold change +Dox/-Dox
[20] = measured here: total cells with miR-34 induction, stronger effect = lower value
[21] = measured here: total cells without miR-34 induction
[22] = MELAS cybrid survival, CellTiter-Glo 48 h, stronger effect = higher value
[23] = Rieske KO mouse fibroblast survival, CellTiter-Glo 72 h

NAD(+) hydrolase SARM1 (Homo sapiens), sequence (Q6SZW1 whole entry, looked up): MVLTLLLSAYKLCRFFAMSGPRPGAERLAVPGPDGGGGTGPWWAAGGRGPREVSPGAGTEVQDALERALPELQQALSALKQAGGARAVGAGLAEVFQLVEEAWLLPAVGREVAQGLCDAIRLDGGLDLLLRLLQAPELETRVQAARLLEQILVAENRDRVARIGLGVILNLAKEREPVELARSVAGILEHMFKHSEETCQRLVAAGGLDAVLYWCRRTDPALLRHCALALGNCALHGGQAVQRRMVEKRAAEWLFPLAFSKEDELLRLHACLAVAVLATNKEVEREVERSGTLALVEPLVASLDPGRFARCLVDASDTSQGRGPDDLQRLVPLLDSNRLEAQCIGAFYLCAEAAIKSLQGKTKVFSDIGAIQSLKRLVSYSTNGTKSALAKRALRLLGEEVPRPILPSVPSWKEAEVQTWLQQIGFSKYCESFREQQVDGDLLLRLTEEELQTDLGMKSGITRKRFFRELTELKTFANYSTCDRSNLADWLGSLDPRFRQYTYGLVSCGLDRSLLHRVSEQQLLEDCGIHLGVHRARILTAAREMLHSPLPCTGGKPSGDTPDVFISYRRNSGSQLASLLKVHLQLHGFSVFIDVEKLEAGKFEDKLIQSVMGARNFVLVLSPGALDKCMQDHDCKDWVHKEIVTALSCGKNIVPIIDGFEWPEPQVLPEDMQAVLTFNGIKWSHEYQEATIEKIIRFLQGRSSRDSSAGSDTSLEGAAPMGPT

Nc1c(CC(=O)O)cccc1C(=O)c1ccc(Br)cc1
active: viability decrease [3] 52.4% | viability decrease (inhibition) [8] 82.5%
8540: cell count [9, 20]
1.05: fold change [9, 19]
inactive: nuclear beta-catenin stimulation ([1]; at 10 µM) -0.1% | insulin secretion stimulation [2] 1.4% | tube area decrease [4] -4.7% | GLP1 secretion stimulation [5] 0.3% | inhibition of viability [6] -13.5% | viability decrease (inhibition) [7] 37.9% | fold change [9, 18] 0.937 | z-score [10, 22] -0.257
9120: cell count [9, 21]
0.4%: nuclear beta-catenin stimulation ([1]; stimulation, at 2 µM)
-0.191: z-score [10, 23]

Nc1cccc2c1CN(C1CCC(=O)NC1=O)C2=O (stereo not drawn)
inactive: nuclear beta-catenin stimulation ([1]; at 10 µM) 2% | insulin secretion stimulation [2] 1.3% | viability decrease [3] 0% | tube area decrease [4] -3.8% | GLP1 secretion stimulation [5] 0% | inhibition of viability [6] -8.6% | viability decrease (inhibition) [7] -19.5% | viability decrease (inhibition) [8] 1.2% | fold change [9, 18] 1.01 | z-score [10, 22] -0.434 | viability ([11]; at 0.000305 µM, OCI-C5x cells, with rucaparib 10 µM, 100% = cells with rucaparib alone) 116% | viability ([11]; at 0.000305 µM, OCI-C5x cells, without rucaparib) 116% | viability ([11]; at 0.000305 µM, OCI-P5x cells, with rucaparib 20 µM, 100% = cells with rucaparib alone) 126% | viability ([11]; at 0.000305 µM, OCI-P5x cells, without rucaparib) 106% | viability ([11]; at 0.00122 µM, OCI-C5x cells, with rucaparib 10 µM, 100% = cells with rucaparib alone) 122% | viability ([11]; at 0.00122 µM, OCI-C5x cells, without rucaparib) 116% | viability ([11]; at 0.00122 µM, OCI-P5x cells, with rucaparib 20 µM, 100% = cells with rucaparib alone) 130% | viability ([11]; at 0.00122 µM, OCI-P5x cells, without rucaparib) 105% | viability ([11]; at 0.00488 µM, OCI-C5x cells, with rucaparib 10 µM, 100% = cells with rucaparib alone) 126% | viability ([11]; at 0.00488 µM, OCI-C5x cells, without rucaparib) 115% | viability ([11]; at 0.00488 µM, OCI-P5x cells, with rucaparib 20 µM, 100% = cells with rucaparib alone) 123% | viability ([11]; at 0.0195 µM, OCI-C5x cells, with rucaparib 10 µM, 100% = cells with rucaparib alone) 113% | viability ([11]; at 0.0195 µM, OCI-C5x cells, without rucaparib) 114% | viability ([11]; at 0.0195 µM, OCI-P5x cells, with rucaparib 20 µM, 100% = cells with rucaparib alone) 125% | viability ([11]; at 0.0195 µM, OCI-P5x cells, without rucaparib) 107% | viability ([11]; at 0.0781 µM, OCI-C5x cells, with rucaparib 10 µM, 100% = cells with rucaparib alone) 120% | viability ([11]; at 0.0781 µM, OCI-C5x cells, without rucaparib) 132% | viability ([11]; at 0.0781 µM, OCI-P5x cells, with rucaparib 20 µM, 100% = cells with rucaparib alone) 133% | viability ([11]; at 0.0781 µM, OCI-P5x cells, without rucaparib) 109% | viability ([11]; at 0.313 µM, OCI-C5x cells, with rucaparib 10 µM, 100% = cells with rucaparib alone) 118% | viability ([11]; at 0.313 µM, OCI-C5x cells, without rucaparib) 117% | viability ([11]; at 0.313 µM, OCI-P5x cells, with rucaparib 20 µM, 100% = cells with rucaparib alone) 129% | viability ([11]; at 0.313 µM, OCI-P5x cells, without rucaparib) 109% | viability ([11]; at 1.25 µM, OCI-C5x cells, with rucaparib 10 µM, 100% = cells with rucaparib alone) 121% | viability ([11]; at 1.25 µM, OCI-C5x cells, without rucaparib) 119% | viability ([11]; at 1.25 µM, OCI-P5x cells, with rucaparib 20 µM, 100% = cells with rucaparib alone) 114% | viability ([11]; at 1.25 µM, OCI-P5x cells, without rucaparib) 103% | viability ([11]; at 5 µM, OCI-C5x cells, with rucaparib 10 µM, 100% = cells with rucaparib alone) 115% | viability ([11]; at 5 µM, OCI-C5x cells, without rucaparib) 117% | viability ([11]; at 5 µM, OCI-P5x cells, with rucaparib 20 µM, 100% = cells with rucaparib alone) 132% | viability ([11]; at 5 µM, OCI-P5x cells, without rucaparib) 110%
active: viability ([11]; at 0.00488 µM, OCI-P5x cells, without rucaparib) 95.9%
8240: cell count [9, 20]
8190: cell count [9, 21]
0.3%: nuclear beta-catenin stimulation ([1]; stimulation, at 2 µM)
0.686: z-score [10, 23]
0.954: fold change [9, 19]

NC(=O)c1cn(Cc2c(F)cccc2F)nn1
10000 and 8930: cell count [9, 21]
0.739 and 0.557: fold change [9, 19]
2.9%: nuclear beta-catenin stimulation ([1]; stimulation, at 2 µM)
inactive: inhibition [12] -5% | fluorescence ratio (interference) [13] 1 | nuclear beta-catenin stimulation ([1]; at 10 µM) 0.5% | insulin secretion stimulation [2] -2.7% | viability decrease [3] -3.55% | tube area decrease [4] -8.7% | GLP1 secretion stimulation [5] -0.1% | inhibition of viability [6] 18.7% | viability decrease (inhibition) [7] 11.5% | viability decrease (inhibition) [8] 5.25% | fold change [9, 18] 1.05 and 0.933 | outcome [14] | z-score [10, 22] -0.0452 | z-score [15] 0.155
-0.156: z-score [10, 23]
10500 and 8320: cell count [9, 20]

NC(CO)(CO)CO
3.7%: nuclear beta-catenin stimulation ([1]; stimulation, at 2 µM)
9620: cell count [9, 21]
-0.156: z-score [10, 23]
0.61: fold change [9, 19]
8750: cell count [9, 20]
inactive: nuclear beta-catenin stimulation ([1]; at 10 µM) 1.8% | insulin secretion stimulation [2] -0.6% | viability decrease [3] -2.3% | tube area decrease [4] -6% | GLP1 secretion stimulation [5] 3.3% | inhibition of viability [6] -37% | viability decrease (inhibition) [7] -8% | viability decrease (inhibition) [8] 2.75% | fold change [9, 18] 0.909 | z-score [10, 22] -0.338

O=C(O)CN(CCOCCOCCN(CC(=O)O)CC(=O)O)CC(=O)O
1.12: fold change [9, 19]
inactive: inhibition [12] -1% | fluorescence ratio (interference) [13] 1 | nuclear beta-catenin stimulation ([1]; at 10 µM) 0% | insulin secretion stimulation [2] 1.45% | viability decrease [3] 16.3% | tube area decrease [4] 6.4% | GLP1 secretion stimulation [5] 1.8% | inhibition of viability [6] 5.2% | viability decrease (inhibition) [7] -13.8% | viability decrease (inhibition) [8] 1.8% | fold change [9, 18] 0.942 | outcome [14] | z-score [15] 0.34
0%: nuclear beta-catenin stimulation ([1]; stimulation, at 2 µM)
10400: cell count [9, 21]
9820: cell count [9, 20]

NC(N)=NCCC[C@H](N)C(=O)O
active: insulin secretion stimulation [2] 0.9%
2.5%: nuclear beta-catenin stimulation ([1]; stimulation, at 2 µM)
1.65: fold change [9, 19]
10400: cell count [9, 20]
10700: cell count [9, 21]
inactive: inhibition [12] -3% | fluorescence ratio (interference) [13] 1 | nuclear beta-catenin stimulation ([1]; at 10 µM) -0.2% | viability decrease [3] 2.3% | tube area decrease [4] -23.7% | GLP1 secretion stimulation [5] 2.9% | inhibition of viability [6] -16.4% | viability decrease (inhibition) [7] 8.2% | viability decrease (inhibition) [8] 0% | fold change [9, 18] 0.976 | outcome [14] | remaining NAD [16] 10 nM | z-score [15] 0.285

Nc1c(CC(=O)O)cccc1C(=O)c1ccccc1
7840: cell count [9, 20]
0.5%: nuclear beta-catenin stimulation ([1]; stimulation, at 2 µM)
0.966: fold change [9, 19]
inactive: nuclear beta-catenin stimulation ([1]; at 10 µM) 0.8% | insulin secretion stimulation [2] -0.2% | viability decrease [3] -2.3% | tube area decrease [4] -6.1% | GLP1 secretion stimulation [5] 2.5% | inhibition of viability [6] 0.4% | viability decrease (inhibition) [7] 0.2% | viability decrease (inhibition) [8] -11.2% | fold change [9, 18] 0.914 | z-score [10, 22] -0.237
8580: cell count [9, 21]
-0.172: z-score [10, 23]

C(=C\c1ccccc1)/CN1CCN(C(c2ccccc2)c2ccccc2)CC1
0.3%: nuclear beta-catenin stimulation ([1]; stimulation, at 2 µM)
1.77 and 1.18: fold change [9, 19]
52.6% and 87.5%: viability [17]
-0.105: z-score [10, 23]
7700 and 8780: cell count [9, 20]
inactive: parasite load remaining [17] 32.6% and 111% | inhibition [12] 1% | fluorescence ratio (interference) [13] 1 | nuclear beta-catenin stimulation ([1]; at 10 µM) 1.7% | insulin secretion stimulation [2] -1.8% | tube area decrease [4] 26.3% | GLP1 secretion stimulation [5] -2.7% | fold change [9, 18] 0.969 and 0.928 | outcome [14] | z-score [10, 22] 0.0624 | remaining NAD [16] 10 nM | z-score [15] -0.01
7950 and 9460: cell count [9, 21]
active: viability decrease [3] 88.8% | inhibition of viability [6] 84.4% | viability decrease (inhibition) [7] 97.3% | viability decrease (inhibition) [8] 99.3%
